Assay results as given in the supplement of paper PMC8975748.
Counter-ions that a name gives are not always drawn.

system: Saccharomyces cerevisiae BY4741 SeMeCo community; assay: z-score of subpopulation abundance vs DMSO median, subpopulation auxotrophic for HLUM; higher = larger share of this subpopulation than in DMSO controls; conditions: 10 µM; 24 h; SM minimal medium; subpopulation (auxotrophy): HLUM
Description: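 Fluorescent four-plasmid SeMeCo (self-establishing metabolically cooperating S. cerevisiae BY4741 community; plasmids pH-mRuby2, pL-mWasabi, pU-eCFP, pM-TagRFP657) was grown 24 h in minimal SM medium with each Selleck FDA-approved drug at 10 µM in 384-well plates. Cells were fixed and imaged by high-content confocal microscopy. For each auxotrophic subpopulation (and the prototroph), a z-score gives the deviation from the DMSO vehicle-control population median.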

| SMILES | z-score of subpopulation abundance |
| --- | --- |
| CC[C@@]1(O)C(=O)OCc2c1cc1n(c2=O)Cc2cc3ccccc3nc2-1 [Camptothecin] | -0.44 |
| C[N+]12CCC(CC1)C(OC(=O)C(O)(c1ccccc1)c1ccccc1)C2 (centres undefined) [Clidinium Bromide] | 0.51 |
| CC(C)=CCOc1c2occc2cc2ccc(=O)oc12 [Imperatorin] | 0.23 |
| O=c1cccc2n1C[C@@H]1CNC[C@H]2C1 [Cytisine] | -0.32 |
| C=CN1CCCC1=O.II [Povidone iodine] | 0.32 |
| Nc1ccncc1 [4-Aminopyridine] | -0.46 |
| N[C@@H]1C[C@H]1c1ccccc1 [Tranylcypromine (2-PCPA) HCl] | 0.28 |
| CN1C(=O)COc2c(C(=O)NC3CN4CCC3CC4)cc(Cl)cc21 (centres undefined) [Azasetron HCl] | 0.19 |
| C[N+](C)(C)CCCCCCCCCC[N+](C)(C)C [Decamethonium Bromide] | -0.4 |
| C[C@@H]1O[C@@H](O[C@H]2C[C@@H](O)[C@]3(CO)[C@H]4[C@H](O)C[C@]5(C)[C@@H](C6=CC(=O)OC6)CC[C@]5(O)[C@@H]4CC[C@]3(O)C2)[C@H](O)[C@H](O)[C@H]1O [Ouabain] | -0.91 |
| CCN1CC2(OC(=O)c3ccccc3NC(C)=O)CCC(OC)C34C1C(CC23)C1(O)CC(OC)C2CC4C1(O)C2OC (centres undefined) [Lappaconitine] | -0.44 |
| O=C(O[C@H]1C[C@H]2CC[C@@H](C1)[N+]21CCCC1)C(O)(c1ccccc1)c1ccccc1 [Trospium chloride] | -0.2 |
| CCCCCCCCCCCCCCCC[n+]1ccccc1 [Cetylpyridinium Chloride] | 49.4 |
| COc1ccc(C(CN(C)C)C2(O)CCCCC2)cc1 (centres undefined) [Venlafaxine HCl] | -0.19 |
| CC(=O)OCC1=C(C(=O)O)N2C(=O)C(N)C2SC1 (centres undefined) [7-Aminocephalosporanic acid] | -0.76 |
| CN1[C@@H]2C[C@@H](OC(=O)[C@H](CO)c3ccccc3)C[C@H]1[C@@H]1O[C@@H]12 [Scopolamine HBr trihydrate] | -0.22 |
| C[N+]1(C)[C@@H]2C[C@@H](OC(=O)[C@H](CO)c3ccccc3)C[C@H]1[C@@H]1O[C@@H]12 [Methscopolamine] | 0.24 |

| SMILES | z-score of subpopulation abundance |
| --- | --- |
| CC[C@@H](C(N)=O)N1CCCC1=O [Levetiracetam] | -0.38 |
| NC(=O)CN1CCCC1=O [Piracetam] | 0.98 |
| CC(C)N(CCC(C(N)=O)(c1ccccc1)c1ccccn1)C(C)C (centres undefined) [Disopyramide] | 0.82 |
| C=C[C@H]1CN2CC[C@H]1C[C@H]2[C@H](O)c1ccnc2ccccc12 [Cinchonidine] | 0.1 |
| C=CCN1C[C@H](C(=O)N(CCCN(C)C)C(=O)NCC)C[C@@H]2c3cccc4[nH]cc(c34)C[C@H]21 [Cabergoline] | 0.78 |
| CN1c2ccccc2C(NCCCCCCC(=O)O)c2ccc(Cl)cc2S1(=O)=O (centres undefined) [Tianeptine sodium] | 0.87 |
| COC(=O)C1=CCCN(C)C1 [Arecoline HBr] | -0.09 |
| COc1ccc(C(CN(C)C)C2(O)CCCCC2)cc1 (centres undefined) [Venlafaxine] | -0.12 |
| CC(C)(O)C(Cl)(Cl)Cl [Chlorobutanol] | -0.06 |
| CN(C)[C@@H]1C(=O)C(C(N)=O)=C(O)[C@@]2(O)C(=O)C3=C(O)c4c(O)ccc(Cl)c4[C@@](C)(O)[C@H]3C[C@@H]12 [Chlortetracycline HCl] | 0.32 |
| CN[C@@H]1[C@@H](O)[C@@H](O[C@@H]2[C@@H](O)[C@H](O[C@H]3O[C@H]([C@@H](C)O)[C@@H](O)[C@H](O)[C@H]3N)[C@@H](N)C[C@H]2N)OC[C@]1(C)O [Geneticin (G418 Sulfate)] | -0.56 |
| C#C[C@]1(O)C=C[C@H]2[C@@H]3CCC4=CC(=O)CC[C@@H]4[C@H]3CC[C@@]21CC [Gestodene] | -0.58 |
| COc1ccc2c(c1)[C@]13CCCC[C@@H]1[C@H](C2)N(C)CC3 [Dextromethorphan hydrobromide hydrate] | -0.5 |
| O=c1[nH]c2ccccc2n1CCCN1CCC(n2c(=O)[nH]c3cc(Cl)ccc32)CC1 [Domperidone] | 0.88 |
| Cc1cc(O)ccc1Cl [Chlorocresol] | -0.16 |
| CN(C)C(=O)Oc1ccc[n+](C)c1 [Pyridostigmine Bromide] | -1.14 |
| CCN(CC)CCOC(=O)C(O)(c1ccccc1)c1ccccc1 [Benactyzine hydrochloride] | 1.13 |
